# AHR activator = AHR activators, primary screen, cell-based, luminescence, luciferase reporter, human | Aryl hydrocarbon receptor (Homo sapiens), P35869 | AHR-responsive luciferase reporter cells | activation, % at 5 µM | 2.5% of 320,000 active | AID 2796, 2010; in the data active means activation above about 47%;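 further: 0% = vehicle wells and 100% = reference agonist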
# HIF activator = HIF pathway transcriptional activators, primary screen, cell-based, U2OS HRE-luciferase, luminescence | U2OS HRE-luciferase reporter; normalized: DMSO 0%, desferrioxamine 100% | activation, % at 7.5 µM (by protocol) | AID 1910, 2009 | 0.32% of 300,000 active;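 active means mean activation of at least 10% of the iron chelator positive control signal, with at least half of replicates also reaching 10%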
# HGIII-sPLA2 inh = human group III sPLA2 inhibitors, primary screen, biochemical, QFRET, BODIPY PC-A2 liposome substrate | QFRET BODIPY PC-A2 liposome hydrolysis, fluorescence | inhibition, % at 12.2 µM | 0.56% of 370,000 active | AID 743126, 2013;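 active means inhibition above mean plus 3 SD of compounds lying within the high and low control bounds, cut at about 19% in these data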;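 further: 0% = median of test compound wells and 100% = no enzyme DMSO wells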
# PLCg1 inh = PLC-gamma1 enzyme inhibitors, primary screen, biochemical, fluorescence, purified enzyme; fluorogenic substrate; 0.84% of 370,000 active; AID 720700, 2013; 1-phosphatidylinositol 4,5-bisphosphate phosphodiesterase gamma-1 (Homo sapiens), P19174; inhibition, % at 12.2 µM; in the data active means inhibition above about 9.5%
# PLC-beta3 inh = human PLC-beta3 inhibitors, primary screen, biochemical, fluorescence. Purified PLC-beta3, fluorogenic substrate. inhibition, % at 12.2 µM. AID 720704, 2013. 1-phosphatidylinositol 4,5-bisphosphate phosphodiesterase beta-3 (Homo sapiens), Q01970. 0.18% of 370,000 active; in the data active means inhibition above about 11%;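 further: 0% = median of compound wells on plate and 100% = full blocker control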
# CR mimetic SO = reduction of superoxide in aged yeast, primary screen, HTS | S. cerevisiae aged cells, superoxide DHE fluorescence; active compounds read low | superoxide response (% of plate mean), % at 10 µM | 0.18% of 330,000 active | AID 2690, 2010;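 active means superoxide response under a set limit, about three screen SD below normal, cut at about 65% in these data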;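 further: yeast aged for seven days with compound at 30 °C before DHE staining; 100% = average MFI of all compound-treated wells on the plate with controls excluded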
# * hit, by the source's call; x = not tested or not shown. An excerpt weighted towards active compounds, which were near 3.9% of everything screened.
SMILES,AHR activator,HIF activator,HGIII-sPLA2 inh,PLCg1 inh,PLC-beta3 inh,CR mimetic SO
Fc1ccc2nc(-c3ccc(CN4CCC(c5nc6ccccc6[nH]5)CC4)cc3)c(-c3ccccc3)nc2c1,x,x,2,-17,-27,x
CC(=O)Nc1ccc(-c2csc(Nc3cc(C)ccn3)n2)cc1,-2,2,-31,1,-3,96
O=C(CSc1nnc(-c2ccccc2Cl)o1)N1CCOCC1,8,14*,2,-1,-8,108
CC(C)(C)CC(C)(C)N=C1Nc2ccccc2NC12C[C@H]1CCC(=O)N3CC[C@@H](C2)[C@@H]13 (some centres not stated),x,x,8,2,2,x
COc1ccc(CNC(=O)O[C@H]2CC[C@@]34CCCN3C(=O)CCC[C@H]4[C@H]2C)cc1OC,x,x,-1,0,2,x
CCN(/C=N/c1sc2c(c1C#N)CCCCC2)CC,57*,2,0,1,1,97
CCc1nnc(NC(=O)/C=C/c2cccs2)s1,52*,1,5,1,-2,99
O=C(Nc1nccc(-c2cccs2)n1)c1cccs1,48*,4,1,5,1,101
COc1cc2ccccc2cc1C(=O)NC(=S)Nc1ccc(C(=O)O)cc1,52*,1,0,-4,-8,86
C/C(=N/Nc1ccnc2cc(Cl)ccc12)c1ccc(N)cc1,57*,1,-5,-19,-25,105
O=C1N=c2ccc(Br)cc2=C1c1sc(=O)[nH]c1O,64*,0,x,x,x,153
COC(=O)C1=C(C)N(C)C(=NCc2cc(OC)c(OC)c(OC)c2)NC1c1cccc(C(F)(F)F)c1 (configuration not stated),x,x,-18,3,-3,x
O=C(Cn1c(=S)[nH]c2ccccc2c1=O)NCCc1ccccc1,79*,-1,9,-2,-1,95
O=C(O)CCC1(C(=O)O)CCC(=O)c2ccccc21 (configuration not stated),x,x,-3,0,-2,x
COc1ccc(Nc2nc(-c3ccc(OC)cc3)c(CCC(=O)O)s2)cc1,2,-1,1,9,-10,87
CCN(CC1CCCN(CCc2cccc(OC)c2)C1)C(=O)c1ccoc1 (configuration not stated),2,0,-1,3,-3,107
COc1cccc(-c2nn(-c3ccccc3)cc2CN(C)C(C)c2ccon2)c1 (configuration not stated),68*,1,-10,3,-4,111
COc1ccc(-c2cn3ccccc3n2)cc1OC,61*,2,4,-217,-309,113
Cc1cc(NC(=O)CSc2nc3c(c(=O)n2C)SCC3)no1,4,0,-4,-1,-3,103
CC1=NNC(=O)/C1=C\c1cn(-c2ccccc2)nc1-c1ccccc1,1,-8,-13,10*,3,128
COc1cccc(Nc2nc(NCCO)nc(N3CCCC3)n2)c1,48*,0,-7,4,10,95
CCOc1ccc(-c2c(C(=O)N/N=C/c3cccnc3)nnn2-c2nonc2N)cc1,14,25*,-9,-2,-17,104
COc1cccc2cc(-c3ccccc3)c(=O)oc12,20,2,7,-32,-42,80
CCCOP(=O)(c1ccc(N(C)C)cc1)C(O)c1ccc(Cl)cc1 (configuration not stated),1,0,-1,-2,-6,95
O=C(Nc1ccc2c(c1)OCO2)c1cc(Cl)ccn1,67*,x,-5,-1,-6,92
COC(=O)c1ccc(CSc2nc3c(c(=O)n2-c2ccc(F)cc2)SCC3)o1,2,11*,-6,2,0,96
CC(C)C(=O)NC(c1ccco1)c1ccc2cccnc2c1O (configuration not stated),0,22*,12,-25,-21,81
CCN(CC)C(=O)CSc1nnc(-c2ccccn2)n1C,x,x,10,0,-3,x
Cc1ccc(N2CC(=O)N(NC(=O)Nc3ccc(Cl)c(Cl)c3)CC2=O)cc1,-1,0,-2,5,-2,98
C/C(=N\NC(=O)c1cccc2ccccc12)c1cccs1,7,2,7,0,-31,108
